# This is a sample that favours compounds with a hit; in the whole collection about 2.1% have one here.
# LMP1 NFkB inh: reduces LMP1-driven NF-kappaB luciferase signal. inhibition, % at 12.5 µM. 350,000 compounds, 0.69% hits. LMP1-induced NF-kappaB luciferase reporter cells, luminescence; in the data active = inhibition above about 41%
# aSyn UTR inh: MLPCN primary screen, SNCA 5' untranslated region | alpha-synuclein 5'UTR reporter, inhibitor activity | AID 1813 | inhibition, % (tested at 7.5 µM) | 300,000 compounds, 0.82% hits; in the data active = inhibition above about 60%;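 note: H4 neuroglioblastoma cells stably carrying SNCA 5'UTR luciferase fusion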
# TRPM1 prom inh: reduces MITF-dependent TRPM1 promoter luciferase signal; SK-MEL-5 TRPM1 promoter luciferase, 24 h; inhibition, % at 12.5 µM; 330,000 compounds, 0.83% hits;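 active = mean inhibition across replicates of 60% or more, whatever share of single replicates reaches that level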
# PAX8 reporter: inhibitors of PAX8 transcriptional activity in RMG-I cells; RMG-I TPO-luciferase reporter, SteadyGlo, 24 h; 360,000 compounds, 1.2% hits; inhibition, % at 12.6 µM;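 active = mean replicate inhibition at least 60% with every replicate also reaching 60%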;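 note: luciferase light reporting Pax8 driven TPO promoter activity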
# Shn3 inh set2: Schnurri-3 reporter inhibition in Clone20 osteoblasts. inhibition, % at 12.5 µM. AID 588674. Clone20 osteoblast Shn3 3'UTR firefly luciferase, 24 h. 360,000 compounds, 0.52% hits;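 active = mean inhibition of at least 75% with every replicate also reaching 75%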
# Hits are given with their value; n = inactive; x = no result shown.
SMILES,LMP1 NFkB inh,aSyn UTR inh,TRPM1 prom inh,PAX8 reporter,Shn3 inh set2
C[C@H](CO)N1C[C@H](C)[C@H](CN(C)S(=O)(=O)c2cccs2)OCCCC[C@H](C)Oc2ccc(NC(=O)NC3CCCCC3)cc2C1=O,x,x,x,104,x
Cc1ccc(N2CC(C(=O)NCCN3CCOCC3)CC2=O)cc1 (stereo not drawn),n,n,n,n,n
Cc1cc(/C=C(\C#N)C(=O)Nc2ccc(F)cc2)c(C)n1-c1ccc(N2CCOCC2)c([N+](=O)[O-])c1,n,n,n,x,n
CCCCNC(=O)c1nn2c(C(F)(F)F)cc(-c3ccccc3)nc2c1Br,n,n,n,n,n
C=CCC[C@H](Cc1ccc(F)cc1)C(=O)OC[C@H](Cc1c[nH]c2ccccc12)NC(=O)[C@@H](CC=C)CC(=O)N[C@H](CO)Cc1ccccc1,n,x,n,n,91.5
COc1ccc(CCn2c(C3CCCCC3)nc3c(c(=O)c4ccccc4n3C)c2=O)cc1,x,75,x,n,n
C/C(=N\Nc1ccc(C(F)(F)F)cc1[N+](=O)[O-])C(C)C,66.5,n,n,n,n
Cn1c(=O)n(C)c2cc([N+](=O)[O-])c(N3CCN(S(=O)(=O)c4ccc(C(C)(C)C)cc4)CC3)cc21,n,n,n,x,85
Cc1cccc(C)c1-n1nnnc1C1(C)CCC(=O)N1CCCn1ccnc1 (stereo not drawn),x,x,x,n,x
C[C@@H]1CN([C@@H](C)CO)C(=O)c2cc(NS(=O)(=O)c3ccc(F)cc3)ccc2O[C@@H]1CN(C)C(=O)Nc1ccc(C(F)(F)F)cc1,x,x,x,71,x
O=C(Nc1nccs1)c1cn2ccccc2n1,n,65,n,n,n
CCc1nonc1NC(=O)c1oc2ccc(F)cc2c1C,41.9,n,n,n,n
COc1ccc(/C=C/c2cc(-c3ccc(C)cc3)o[n+]2C)cc1,n,89,88,x,83
COc1cc(C(CC(=O)N2CCCC2)c2c(OC)cc(OC)c3c(-c4ccccc4)cc(=O)oc23)cc(OC)c1OC (stereo not drawn),n,n,n,n,n
COCCN(C(=O)COC(=O)C1CCC(C(C)(C)C)CC1)c1c(N)n(Cc2ccccc2)c(=O)[nH]c1=O (stereo not drawn),n,n,n,n,88
CCc1ccc(/C=N/NC(=O)c2cc(-c3ccncc3)nc3ccccc23)s1,n,83.2,n,n,n
CNC[C@H]1OCCCC[C@@H](C)Oc2ccc(NC(=O)C3CCCCC3)cc2C(=O)N([C@@H](C)CO)C[C@@H]1C,x,x,x,n,x
O=C(CSCC(=O)Nc1ccccc1)N/N=C/c1c(O)ccc2ccccc12,51,76,69,x,93
C=CCn1cc(CN2CCC(C(=O)Nc3cccc(-c4cccc(Cl)c4)c3)CC2)c(C)n1,n,n,75,n,n
CCOc1ccc(OCc2cccc(C(=O)O)c2)cc1,83,84,93,x,89
O=C(Cc1ccccc1)N1CC[C@@H]2[C@H]1c1cc(-c3ccccc3)ccc1N[C@@H]2CO,x,x,x,62.4,x
NC(=O)C1(N2CCCCC2)CCN(C(=S)Nc2cc(F)cc(F)c2)CC1,n,n,n,n,n
COc1ccc([Si](C)(C)[C@H]2[C@H](CCn3cc(CCO)nn3)O[C@@]3(C(=O)N(Cc4cccc(N5CCC5=O)c4)c4ccccc43)[C@@H]2C)cc1,x,x,x,n,x
CC(C)(C)c1nc2ccc([N+](=O)[O-])cc2[nH]1,n,n,n,n,n
COc1ccc(C(=O)NCCCNC(=O)c2cc3ccccc3[nH]2)cc1OC,75.5,n,n,n,n
SMILES,LMP1 NFkB inh,aSyn UTR inh,TRPM1 prom inh,PAX8 reporter,Shn3 inh set2
O=C(c1cn(-c2ccccc2)nc1-c1ccncc1)n1nnc2ccccc21,n,n,n,x,n
CCN(CC)c1ccc(/C=N/NC(=O)c2ccco2)c(O)c1,69,n,n,n,n
Cc1ccc(NCC(=O)N/N=C\c2ccc([N+](=O)[O-])o2)cc1,n,n,68,x,n
COc1ccc(C(CNC(=O)Cc2cc(OC)c(OC)c(OC)c2)N2CCCC2)cc1 (stereo not drawn),n,n,n,x,n
Cc1cc(C)c(-c2csc(NC(=O)c3cc([N+](=O)[O-])ccc3N3CCOCC3)n2)c(C)c1,n,n,n,n,n
O=C(C[C@@H]1C[C@@H]2c3cc(NS(=O)(=O)c4ccc(F)cc4)ccc3O[C@@H]2[C@H](CO)O1)NCc1ccccc1,x,x,x,n,x
CC(=O)Oc1ccc(C2C3=C(CC(C)(C)CC3=O)Nc3cc4c(cc32)OCCO4)cc1 (stereo not drawn),n,n,n,n,n
CCCC(=O)Nc1ccc2c(c1)C(=O)N(C)[C@H]1CC[C@@H](CC(=O)NCCOC)O[C@H]1CO2,x,x,x,n,x
COc1cccc(C(=O)NCCSc2c(C)[nH]c3ccccc23)c1OC,n,n,n,n,n
C[C@H](CO)N1C[C@H](C)[C@H](CN(C)Cc2ccc(Cl)c(Cl)c2)OCCCC[C@H](C)Oc2ccc(NC(=O)c3ccccc3)cc2C1=O,x,x,x,n,x
CS(=O)(=O)c1ccc(C(=O)OCC(=O)NCc2cccs2)cc1[N+](=O)[O-],n,x,85,101,97
C[C@@H]1CCCCO[C@@H](CN(C)Cc2ccc(C(F)(F)F)cc2)[C@H](C)CN([C@H](C)CO)C(=O)c2cc(NS(=O)(=O)c3ccccc3)ccc2O1,x,x,x,92.0,x
CCn1ccnc1CN(C)Cc1cn(-c2ccc(C)cc2)nc1-c1cccc(C)c1,n,n,n,n,n
C/C(=N\NC(=O)CSCc1ccccc1Cl)c1cc(O)ccc1O,n,61.8,n,n,n
COc1ccc(OCC(=O)NNC(=O)c2ccccn2)cc1,n,n,n,x,n
C[C@@H]1CN([C@H](C)CO)C(=O)c2cc(NC(=O)Nc3ccc(C(F)(F)F)cc3)ccc2O[C@@H](C)CCCCO[C@H]1CN(C)S(=O)(=O)c1ccccc1,x,x,x,96,x
C[C@H]1CN([C@@H](C)CO)C(=O)c2cccc(NC(=O)Nc3cccc4ccccc34)c2O[C@@H]1CN(C)C(=O)Nc1ccc(C(F)(F)F)cc1,x,x,x,74,x
COc1cccc(-c2ccc3c(c2)[C@@H]2[C@@H](CCN2C(=O)NC2CCCC2)[C@@H](CO)N3C)c1,x,x,x,n,x

# Screening results deposited in PubChem BioAssay by Broad Institute.
